Results: publication PMC6689086

Columns and labels:
Heat shock protein SSA1 = Heat shock protein SSA1 (UniProt P10591); assay: mass-spectrometry hit list; affinity purification or IP with mass spectrometry
[1] = target: ATP-dependent molecular chaperone HSC82 (UniProt P15108); assay: as above
ATP-dependent molecular chaperone HSC82, sequence (P15108 whole entry): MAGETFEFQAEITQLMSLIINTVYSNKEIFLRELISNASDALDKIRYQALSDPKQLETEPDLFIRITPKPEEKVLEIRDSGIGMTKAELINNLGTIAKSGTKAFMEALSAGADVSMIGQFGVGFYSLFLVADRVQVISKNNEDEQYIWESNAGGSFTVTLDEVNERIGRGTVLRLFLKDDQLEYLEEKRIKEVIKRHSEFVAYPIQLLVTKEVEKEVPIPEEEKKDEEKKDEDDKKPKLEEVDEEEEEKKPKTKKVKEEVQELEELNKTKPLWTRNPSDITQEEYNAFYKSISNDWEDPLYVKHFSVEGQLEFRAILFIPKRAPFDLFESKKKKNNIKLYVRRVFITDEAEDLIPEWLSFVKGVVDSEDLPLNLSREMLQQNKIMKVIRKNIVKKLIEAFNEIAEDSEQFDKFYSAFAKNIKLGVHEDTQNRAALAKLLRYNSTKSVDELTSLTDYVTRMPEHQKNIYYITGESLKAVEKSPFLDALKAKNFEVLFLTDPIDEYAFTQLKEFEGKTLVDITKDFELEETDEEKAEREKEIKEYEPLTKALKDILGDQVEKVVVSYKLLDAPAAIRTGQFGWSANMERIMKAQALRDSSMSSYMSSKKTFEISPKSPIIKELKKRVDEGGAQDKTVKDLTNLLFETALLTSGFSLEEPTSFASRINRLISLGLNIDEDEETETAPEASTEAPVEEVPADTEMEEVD

Heat shock protein SSA1, sequence (P10591 whole entry): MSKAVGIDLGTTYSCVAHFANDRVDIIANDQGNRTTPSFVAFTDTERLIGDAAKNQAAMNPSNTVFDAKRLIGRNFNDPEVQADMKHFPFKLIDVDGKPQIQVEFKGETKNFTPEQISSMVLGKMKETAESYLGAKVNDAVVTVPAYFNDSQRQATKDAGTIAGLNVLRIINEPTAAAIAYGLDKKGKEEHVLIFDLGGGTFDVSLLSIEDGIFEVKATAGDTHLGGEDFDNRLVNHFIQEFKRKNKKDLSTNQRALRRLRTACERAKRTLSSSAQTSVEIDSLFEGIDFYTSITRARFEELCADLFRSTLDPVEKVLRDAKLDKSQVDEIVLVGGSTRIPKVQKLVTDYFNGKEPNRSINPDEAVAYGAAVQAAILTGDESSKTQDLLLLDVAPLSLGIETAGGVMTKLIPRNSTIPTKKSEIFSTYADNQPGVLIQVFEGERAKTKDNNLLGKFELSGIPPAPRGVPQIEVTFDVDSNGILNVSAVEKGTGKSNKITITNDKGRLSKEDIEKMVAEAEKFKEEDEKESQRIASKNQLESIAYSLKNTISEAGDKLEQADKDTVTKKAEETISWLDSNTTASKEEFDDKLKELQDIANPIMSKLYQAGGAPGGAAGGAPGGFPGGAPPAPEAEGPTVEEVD
Heat shock protein SSA1, P10591, sequence (P10591 whole entry): as above

| Substance | listed as a hit (Heat shock protein SSA1) | listed as a hit [1] |
| --- | --- | --- |
| ATP-dependent molecular chaperone HSP82, P02829 | yes | – |
| Heat shock protein SSA1, P10591 | – | yes |
